In the library only some 19% were active in any assay of this set; here they are far more common.
TGFb SMAD3 inh: TGF-b pathway inhibition; HepG2 CAGA-GFP TGF-b/SMAD3 reporter, GFP fluorescence, 18 h; TGF-beta stimulated, 500 pg/mL final; Potency, µM (titrated, usually from 46.1 µM), for the others: at the top dose activity, negative = inhibition, usual class: inhibitors; 410,000 tested, 1.2% active; AID 588855; further: potency means the concentration at half of the fitted maximal effect; on the % scale 0 is the no-effect control and ±100 the full control effect; nearly all actives have a fitted effect of over 65% in size
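Per well, imaged GFP fluorescence of HEPG2 CAGA-GFP cells gives the signal; cells get compound, then TGF-beta (500 pg/mL final), 18 h at 37 degrees C; %Activity versus -TGF-beta and +DMSO controls.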
DT40 TDP1 no CPT: qHTS for Inhibitors of human tyrosyl-DNA phosphodiesterase 1 (TDP1): qHTS in cells in absence of CPT. DT40 Tdp1-/- hTDP1 cells, no CPT, ATP luminescence, 48 h. Potency, µM (doses to about 46.2 µM), for the others: top-dose activity change, negative = growth inhibition, most hits filed as inhibitors. 420,000 tested, 15% active. AID 686978, 2013; further: potency means the concentration at half of the fitted maximal effect; on the % scale 0 is the no-effect control and ±100 the full control effect; nearly all actives have a fitted effect of over 55% in size
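Seeded 400 DT40-hTDP1 cells/well (vehicle DMSO, no 20 nM CPT); pinned compounds; ≥48 hr at 37 °C; CellTiter-Glo luminescence as viability measure.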
TDP1 cell CPT: growth inhibition of DT40 Tdp1-/-;hTDP1 cells with camptothecin (screen for TDP1 inhibitors); chicken DT40 Tdp1-/-;hTDP1 cells + 20 nM CPT, ATP luminescence, 48 h; 420,000 tested, 12% active; Potency, µM (highest dose often 46.2 µM), without a hit: at the highest dose activity change, negative = growth inhibition, most hits filed as inhibitors; further: potency means the concentration at half of the fitted maximal effect; on the % scale 0 is the no-effect control and ±100 the full control effect; nearly all actives have a fitted effect of over 55% in size
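Chicken DT40 Tdp1-/- cells stably complemented with human TDP1 were seeded at 400 cells/well in medium containing 20 nM camptothecin, exposed to pin-transferred compounds, and grown at 37 °C for at least 48 hr. Viability was read as ATP luminescence.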
IL1B secr inh: blocks inflammasome-driven IL-1 beta release | 360,000 tested, 4.7% active | activity change, % at 57.5 µM | THP-1 LPS/ATP IL-1B secretion, AlphaLISA, 16 h; hits give low values | AID 743279; in the data active means activity change below about -50%; inconclusive means mostly about -30% to -49%; further: on the % scale 0 is the no-effect control and ±100 the full control effect
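THP-1 cells pretreated 1 hr with compounds (up to 57.5 uM final), then stimulated with LPS (250 ng/mL final) plus ATP (1.25 mM final); secreted IL-1B measured by AlphaLISA after 16 hr, decreased signal indicating inhibition.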
HepG2 tox: kills HepG2 cells in TGF-b inhibitor counter-screen; HepG2 CAGA-GFP viability, ATP luminescence, 18 h; Potency, µM (series often up to 46.1 µM), inactives show top-dose activity change, negative = cytotoxicity, most hits filed as cytotoxic; 410,000 tested, 0.76% active; further: potency means the concentration at half of the fitted maximal effect
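CellTiter-Glo luminescence gave cytotoxicity after 18 hours at 37 degrees C. The cells were HepG2 CAGA-GFP in 1% FBS DMEM, stimulated with 500 pg/mL TGF-beta after compound addition. %Activity was normalised to no-cell wells (complete cell-killing) and DMSO (no toxicity), and curves were fitted and classified.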
TDP1 block: TDP1 (human) enzyme inhibition; Q9NUW8; recombinant TDP1, AlphaScreen DNA substrate cleavage; Potency, µM (top dose mostly 130 µM), inactives show at the top dose activity change, negative = inhibition, actives largely listed as inhibitors; 350,000 tested, 0.28% active; AID 485290; further: potency means the concentration at half of the fitted maximal effect; on the % scale 0 is the no-effect control and ±100 the full control effect; nearly all actives have a fitted effect of over 40% in size
Target sequence (Q9NUW8 whole entry, looked up): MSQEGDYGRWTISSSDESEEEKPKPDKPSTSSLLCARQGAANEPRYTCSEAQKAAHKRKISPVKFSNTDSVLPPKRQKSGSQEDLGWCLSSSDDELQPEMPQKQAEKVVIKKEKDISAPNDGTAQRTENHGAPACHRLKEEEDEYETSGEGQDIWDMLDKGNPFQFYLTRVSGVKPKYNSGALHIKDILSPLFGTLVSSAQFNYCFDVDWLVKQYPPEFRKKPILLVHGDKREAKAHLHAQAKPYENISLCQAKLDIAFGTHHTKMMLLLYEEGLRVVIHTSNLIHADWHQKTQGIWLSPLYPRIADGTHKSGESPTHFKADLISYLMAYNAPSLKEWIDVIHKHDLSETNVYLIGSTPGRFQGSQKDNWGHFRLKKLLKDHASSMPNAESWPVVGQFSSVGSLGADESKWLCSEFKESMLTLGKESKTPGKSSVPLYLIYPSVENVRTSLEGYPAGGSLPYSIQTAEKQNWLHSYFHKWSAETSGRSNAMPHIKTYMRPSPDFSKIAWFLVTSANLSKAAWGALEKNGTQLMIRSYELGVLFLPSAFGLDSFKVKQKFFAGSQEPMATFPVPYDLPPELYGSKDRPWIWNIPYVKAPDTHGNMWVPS
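Recombinant human Tdp1 (E. coli-expressed, 1 nM final) preincubated with compounds 15 min at room temperature, then 5'-biotin/3'-phosphotyrosine-FITC DNA substrate (15 nM final) added for 5 min. AlphaScreen beads (10 ug/ml final) added 10 min; cleavage lowers signal.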
Starred values were filed as active, the others as inactive; i = inactive; u = inconclusive; x = no result given; [ ] = another dose, or the depositor's remark. Unless noted, the call rests on the fitted dose curve; in most records, active means well fitted curve in the direction sought with a large enough effect; inconclusive means small, poorly fitted or top-dose-only effect, or another doubt; inactive means no such curve, though single readings can be large; an effect the other way counts as inactive or inconclusive.

SMILES	TGFb SMAD3 inh	DT40 TDP1 no CPT	TDP1 cell CPT	IL1B secr inh	HepG2 tox	TDP1 block
COc1ccc(-c2nc3ccc(Cl)cc3c(=O)n2Cc2ccccc2)cc1COc1ccc(NC(C)=O)cc1	x	x	x	x	x	0%
O=C(CSc1nnc(COc2ccccc2)o1)NCCc1ccccc1	-8%	7.3µM*	8.2µM*	0	-75%	-2%
CCCCNC(=O)c1ccc2nc(CC)c(N(C)Cc3cccs3)n2c1	0%	u	18µM*	-74*	-22%	x
O=C(/C=C\c1cn(-c2ccccc2)nc1-c1ccccc1)Nc1nccs1	u	u	15µM*	-9	-60%	3%
COC(=O)c1cc(NC(=O)c2ccc(-c3ccc(Cl)cc3Cl)o2)cc(C(=O)OC)c1	-9%	-21%	-3%	x	-9%	0%[12.3 µM]
Cc1ccc(N2CCN(CCCN3C(=O)C4CCCN4C3=O)CC2)cc1 (centres undefined)	u	-1%	-25%	0	-36%	5%
COc1cccc(C2(CC(=O)N3CCN(c4ccccn4)CC3)CC(=O)N(C3CCCC3)C2=O)c1 (centres undefined)	x	u	1%	x	x	x
CCCCOc1ccc(CNC(=O)Cc2ccc(NC(=O)N3CCSc4ncccc43)cc2)cc1	-16%	u	u	x	-27%	0%
COc1ccc(NS(=O)(=O)c2cccc(NC(=O)c3ccccn3)c2)cc1	u	u	21µM*	-6	-87%	3%
Cc1ccc(Cl)cc1N=C(N)N=C(N)N	17%	u	u	-20	-12%	3%
CC1CCCN(C(=O)CSc2nnc(-c3c[nH]c4ccccc34)o2)C1 (centres undefined)	-22%	u	u	-4	-49%	-1%
CC(C)Oc1ccc(C2CC(=O)N(C)C2=O)cc1 (centres undefined)	4%	-25%	-8%	5	-22%	3%
Cc1cccc(C(=O)OCC(=O)N(C)c2ccccc2)c1C	-3%	u	0%	1	-34%	6%
COc1cnc(-c2ccccn2)nc1Oc1ccccc1	-8%	0.46µM*	0.46µM*	15	-5%	4%
CCN(c1ccccc1)S(=O)(=O)c1ccc(C(=O)N(CCCN(C)C)c2nc3c(C)cccc3s2)cc1	u	u	u	-71*	-60%	8%
O=C(Nc1ccc2nc[nH]c2c1)c1ccco1	-3%	-16%	-29%	0	-49%	1%
Cc1nn2c(-c3ccco3)nnc2c2ccccc12	-18%	21µM*	u	-9	-14%	3%
COc1cccc(OC)c1NC(=O)c1ccc(-c2cc(Cl)ccc2Cl)o1	u	u	u	-58*	-30%	x
C=CC[C@@H](Cc1ccc(F)cc1)C(=O)OC[C@H]1CCCN1C(=O)[C@H](CC=C)CC(=O)N[C@H](CO)Cc1ccccc1	u	u	21µM*	-3	-33%	-1%
Cc1oc2c(CN3CCCCC3)c(O)ccc2c(=O)c1-c1ccc(Cl)cc1	0%	6%	20%	20	1%	x
Cc1ccc(NC2CCCN(C(=O)CCN3CCCCO3)C2)cc1C (centres undefined)	6%	-17%	21%	0	3%	5%[56.1 µM]
CC(C(=O)Nc1cc([N+](=O)[O-])ccc1Cl)N1CCN(c2ccccc2O)CC1 (centres undefined)	u	13µM*	u	6	4%	11%
O=C1Nc2ccc(Br)cc2/C1=C/C(=O)c1ccc2c(c1)OCO2	u	3.3µM*	5.8µM*	u	-110%	x
COc1cc(NC(=O)C2=C(N3CCOCC3)/C(=C\c3ccc(Cl)cc3Cl)CC2)cc(OC)c1OC	14%	16µM*	13µM*	-9	-9%	1%
C=CCNc1nc(-c2sc(NC(C)=O)nc2C)cs1	3%	16µM*	10µM*	-58*	-7%	7%
SMILES	TGFb SMAD3 inh	DT40 TDP1 no CPT	TDP1 cell CPT	IL1B secr inh	HepG2 tox	TDP1 block
COc1cc(OC)c2c(c1)OC(c1ccccc1)CC2=O (centres undefined)	x	u	4%	x	x	12%[56.1 µM]
CCCCn1nnnc1C(c1cc2ccccc2o1)N1CCCC1 (centres undefined)	x	-88%	u	18	x	x
O=C(CN1CCC(C(=O)c2ccc3c(c2)OCCO3)CC1)Nc1ccccc1C(F)(F)F	-12%	u	u	-57*	-13%	3%
O=S(=O)(Nc1ccc(-c2ccc(N3CCCC3)nn2)cc1)c1ccc(Br)cc1	-19%	u	u	x	-23%	7%
Cc1cc(C)cc(N2C(=O)C=CC2=O)c1	u	0.82µM*	0.73µM*	-103*	-82%	x
CCN1CCN(C(=O)CN(c2cccc(Br)c2)S(=O)(=O)c2ccccc2)CC1	-3%	-21%	-16%	-5	-2%	0%
O=C(/C=C\c1cn(-c2ccccc2)nc1-c1ccc2c(c1)OCCO2)N1CCOCC1	-7%	10µM*	u	-22	-15%	5%
O=C(Nc1ccc(-c2nc3cc(NC(=O)c4ccc(Cl)cc4)ccc3o2)cc1)c1ccc(Cl)cc1	-2%	4.1µM*	0%	x	9%	-1%
C/C(=N\NC(=O)CCC(=O)NCc1ccccc1)c1ccco1	-22%	17%	-12%	3	3%	0%
Cc1cc([N+](=O)[O-])nn1CCCC(=O)Nc1cc(Oc2ccc(F)cc2)cc([N+](=O)[O-])c1	9%	u	u	u	7%	-2%
COc1ccc(NC(=O)COC(=O)c2ccc(OCc3ccc(Cl)cc3Cl)c(OC)c2)c(OC)c1	11%	u	u	6	10%	-3%
CCOc1ccccc1-c1cc(C(=O)N/N=C/c2cccnc2)c2ccccc2n1	-13%	1.5µM*	u	-6	10%	x
CCN(CC(=O)Nc1ccc(NC(C)=O)cc1)C(=O)c1cccc(-n2cccc2)c1	1%	u	-1%	-16	-10%	x
Cc1cccc(NC(=O)C2CCN(S(=O)(=O)c3ccc4c(c3)CCCN4C(=O)C3CCC3)CC2)c1	3%	u	u	x	-14%	7%
COc1ccccc1CN1CCN(Cc2nc(-c3ccc(C)cc3)oc2C)CC1	u	u	21µM*	0	1%	x
COC(=O)[C@@H]1C2CC3c4[nH]c5cc(OC)ccc5c4CCN3CC2C[C@H](OC(=O)c2cc(OC)c(OC)c(OC)c2)C1OC (some centres undefined)	x	u	23µM*	x	x	20%

Screening results (PubChem BioAssay)
